Experimental data taken from PubChem BioAssay (NCI).
Where “and” joins values, the source holds several entries; their conditions need not be identical. Equal entries are not always repeated. This is part of a sample that, as a whole, favours compounds with a hit. Of some 83,000 tested, about 20% had one in any assay.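 Cell lines were cultured in 96-well plates, exposed to a single compound concentration, and assessed for percent growth 48 hours later.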 A number with no mark means an inactive call. Calls of active or inactive are those of the source. How the source made its calls: active means growth percent below 10; inactive means the rest.

Experiments:
Assay in all cases: NCI-60 one-dose screen, 48 h (100 = growth as untreated, 0 = no growth, -100 = all killed)
NCI-H23 lung = tested on: NCI-H23 lung
NCI-H226 lung = tested on: NCI-H226 lung
NCI-H322M lung = tested on: NCI-H322M lung
HOP-62 NSCLC = tested on: HOP-62 NSCLC
NCI-H460 lung = tested on: NCI-H460 lung
HOP-92 NSCLC = tested on: HOP-92 NSCLC
NCI-H522 lung = tested on: NCI-H522 lung
A549/ATCC NSCLC = tested on: A549/ATCC NSCLC
786-0 renal = tested on: 786-0 renal
COLO 205 colon = tested on: COLO 205 colon

Structure (SMILES): CC(=O)OCC1OC([S-])C(OC(C)=O)C(OC(C)=O)C1OC(C)=O.[Au+].c1ccc(CN2[CH-]N(Cc3ccccc3)C(c3ccccc3)=C2c2ccccc2)cc1
- growth (NCI-H23 lung; 4.75 µM): 3.45% (active)
- growth (NCI-H23 lung; 10 µM): 2.04% (active)
- growth (NCI-H226 lung; 4.75 µM): 9.99% (active)
- growth (NCI-H226 lung; 10 µM): 92.1%
- growth (NCI-H322M lung; 4.75 µM): 20.8%
- growth (NCI-H322M lung; 10 µM): 57.5%
- growth (HOP-62 NSCLC; 4.75 µM): -12.6% (active)
- growth (HOP-62 NSCLC; 10 µM): 45.1%
- growth (NCI-H460 lung; 4.75 µM): 1.76% (active)
- growth (NCI-H460 lung; 10 µM): 29.2%
- growth (HOP-92 NSCLC; 4.75 µM): -24% (active)
- growth (HOP-92 NSCLC; 10 µM): -9.45% (active)
- growth (NCI-H522 lung; 4.75 µM): -68.7% (active)
- growth (NCI-H522 lung; 10 µM): -27.9% (active)
- growth (A549/ATCC NSCLC; 4.75 µM): 8.63% (active)
- growth (A549/ATCC NSCLC; 10 µM): 59.2%
- growth (786-0 renal; 4.75 µM): -33.7% (active)
- growth (786-0 renal; 10 µM): -72.1% (active)
- growth (COLO 205 colon; 4.75 µM): -75.6% (active)
- growth (COLO 205 colon; 10 µM): 13.6%

Structure (SMILES): CC1=CC(=Nc2ccc(N(CCCl)CCCl)cc2)C=C(C)C1=O
- growth (NCI-H23 lung; 10 µM unless noted): 23%
- growth (NCI-H226 lung; 10 µM unless noted): 44.5%
- growth (NCI-H322M lung; 10 µM unless noted): 79.2%
- growth (HOP-62 NSCLC; 10 µM unless noted): 36.5%
- growth (NCI-H460 lung; 10 µM unless noted): 7.26% (active)
- growth (HOP-92 NSCLC; 10 µM unless noted): -30.7% (active)
- growth (NCI-H522 lung; 10 µM unless noted): -87.2% (active)
- growth (A549/ATCC NSCLC; 10 µM unless noted): 38.4%
- growth (786-0 renal; 10 µM unless noted): 21%
- growth (COLO 205 colon; 10 µM unless noted): 39.5%

Structure (SMILES): Cn1cc(C(=O)C[n+]2ccccc2)c2ccccc21
- growth (NCI-H23 lung; 10 µM unless noted): 91.7%
- growth (NCI-H226 lung; 10 µM unless noted): 99.1%
- growth (NCI-H322M lung; 10 µM unless noted): 104%
- growth (HOP-62 NSCLC; 10 µM unless noted): 95.6%
- growth (NCI-H460 lung; 10 µM unless noted): 107%
- growth (HOP-92 NSCLC; 10 µM unless noted): 92.1%
- growth (NCI-H522 lung; 10 µM unless noted): 96.9%
- growth (A549/ATCC NSCLC; 10 µM unless noted): 102%
- growth (786-0 renal; 10 µM unless noted): 97.4%
- growth (COLO 205 colon; 10 µM unless noted): 101%

Structure (SMILES): C(=NC1CCCCC1)=NC1CCCCC1
- growth (NCI-H23 lung; 10 µM unless noted): 106% and 31.1%
- growth (NCI-H226 lung; 10 µM unless noted): 103% and 57%
- growth (NCI-H322M lung; 10 µM unless noted): 117% and 99.1%
- growth (HOP-62 NSCLC; 10 µM unless noted): 109% and 86.8%
- growth (NCI-H460 lung; 10 µM unless noted): 107% and 100%
- growth (HOP-92 NSCLC; 10 µM unless noted): 92.8% and 62.3%
- growth (NCI-H522 lung; 10 µM unless noted): 91.8% and 85.2%
- growth (A549/ATCC NSCLC; 10 µM unless noted): 111% and 87%
- growth (786-0 renal; 10 µM unless noted): 104% and 87.1%
- growth (COLO 205 colon; 10 µM unless noted): 115% and 88.6%

Structure (SMILES): Cc1cc(NC(=O)NCCCOc2ccc(N3C(N)=NC(N)=NC3(C)C)cc2Cl)ccc1S(=O)(=O)F
- growth (NCI-H23 lung; 10 µM unless noted): 24.1%
- growth (NCI-H226 lung; 10 µM unless noted): 55.7%
- growth (NCI-H322M lung; 10 µM unless noted): 54.2%
- growth (HOP-62 NSCLC; 10 µM unless noted): 51.9%
- growth (NCI-H460 lung; 10 µM unless noted): 13.6%
- growth (HOP-92 NSCLC; 10 µM unless noted): 74.6%
- growth (NCI-H522 lung; 10 µM unless noted): 7.9% (active)
- growth (A549/ATCC NSCLC; 10 µM unless noted): 14.7%
- growth (786-0 renal; 10 µM unless noted): 40.1%
- growth (COLO 205 colon; 10 µM unless noted): 27.9%

Structure (SMILES): C/C(=C(\c1ccc(OCCN2CCOCC2)cc1)c1ccc(OC(=O)Cc2ccccc2)cc1)c1ccc(Cl)cc1
- growth (NCI-H23 lung; 10 µM unless noted): 86%
- growth (NCI-H226 lung; 10 µM unless noted): 103%
- growth (NCI-H322M lung; 10 µM unless noted): 90.6%
- growth (HOP-62 NSCLC; 10 µM unless noted): 98.9%
- growth (NCI-H460 lung; 10 µM unless noted): 97.6%
- growth (HOP-92 NSCLC; 10 µM unless noted): 70%
- growth (NCI-H522 lung; 10 µM unless noted): 72.9%
- growth (A549/ATCC NSCLC; 10 µM unless noted): 90.4%
- growth (786-0 renal; 10 µM unless noted): 77.7%
- growth (COLO 205 colon; 10 µM unless noted): 106%

Structure (SMILES): COC(=O)[C@@H](C)C[C@H](Cc1ccccc1)NC(=O)c1cccc([C@@H](C[C@H](C(C)C)N(C)C(=O)[C@@H](NC(=O)[C@H]2CCCCN2C)C2CC2)OC(C)=O)n1
- growth (NCI-H23 lung; 10 µM unless noted): 21%
- growth (NCI-H226 lung; 10 µM unless noted): 22.8%
- growth (NCI-H322M lung; 10 µM unless noted): 39.4%
- growth (HOP-62 NSCLC; 10 µM unless noted): 3.33% (active)
- growth (NCI-H460 lung; 10 µM unless noted): 7.3% (active)
- growth (HOP-92 NSCLC; 10 µM unless noted): 5.28% (active)
- growth (NCI-H522 lung; 10 µM unless noted): -11.3% (active)
- growth (A549/ATCC NSCLC; 10 µM unless noted): 7.97% (active)
- growth (786-0 renal; 10 µM unless noted): 20.8%
- growth (COLO 205 colon; 10 µM unless noted): -69% (active)

Structure (SMILES): N#CCc1ccc(CC#N)cc1
- growth (NCI-H23 lung; 10 µM unless noted): 103%
- growth (NCI-H226 lung; 10 µM unless noted): 90.4%
- growth (NCI-H322M lung; 10 µM unless noted): 107%
- growth (HOP-62 NSCLC; 10 µM unless noted): 88.4%
- growth (NCI-H460 lung; 10 µM unless noted): 101%
- growth (HOP-92 NSCLC; 10 µM unless noted): 3.82% (active)
- growth (NCI-H522 lung; 10 µM unless noted): 91.5%
- growth (A549/ATCC NSCLC; 10 µM unless noted): 82.1%
- growth (786-0 renal; 10 µM unless noted): 97.5%
- growth (COLO 205 colon; 10 µM unless noted): 111%

Structure (SMILES): COc1ccc2c(c1)c(-c1nc(-c3cn(C)c4ncccc34)cs1)cn2CCCCN1CCOCC1
- growth (NCI-H23 lung; 10 µM unless noted): 78.4%
- growth (NCI-H226 lung; 10 µM unless noted): 70.1%
- growth (NCI-H322M lung; 10 µM unless noted): 65.9%
- growth (HOP-62 NSCLC; 10 µM unless noted): 30.9%
- growth (NCI-H460 lung; 10 µM unless noted): -31.9% (active)
- growth (HOP-92 NSCLC; 10 µM unless noted): 47.9%
- growth (NCI-H522 lung; 10 µM unless noted): 3.68% (active)
- growth (A549/ATCC NSCLC; 10 µM unless noted): 48.3%
- growth (786-0 renal; 10 µM unless noted): -71.7% (active)
- growth (COLO 205 colon; 10 µM unless noted): -91.7% (active)

Structure (SMILES): NC(=O)c1c(Br)c(Br)c(Br)c(Br)c1C(=O)O (tested in a mixture with another compound)
- growth (NCI-H23 lung; 10 µM unless noted): 99.9% and 100%
- growth (NCI-H226 lung; 10 µM unless noted): 99.8% and 98.4%
- growth (NCI-H322M lung; 10 µM unless noted): 105% and 114%
- growth (HOP-62 NSCLC; 10 µM unless noted): 124% and 103%
- growth (NCI-H460 lung; 10 µM unless noted): 111%
- growth (HOP-92 NSCLC; 10 µM unless noted): 85.8% and 86%
- growth (NCI-H522 lung; 10 µM unless noted): 93% and 99.3%
- growth (A549/ATCC NSCLC; 10 µM unless noted): 102% and 98%
- growth (786-0 renal; 10 µM unless noted): 109% and 104%
- growth (COLO 205 colon; 10 µM unless noted): 113% and 104%

Structure (SMILES): Oc1cc(Cl)ccc1Oc1ccc(Cl)cc1Cl
- growth (NCI-H23 lung; 10 µM unless noted): 7.13% (active)
- growth (NCI-H226 lung; 10 µM unless noted): 99.7%
- growth (NCI-H322M lung; 10 µM unless noted): 97.6%
- growth (HOP-62 NSCLC; 10 µM unless noted): 20.5%
- growth (NCI-H460 lung; 10 µM unless noted): 3.2% (active)
- growth (HOP-92 NSCLC; 10 µM unless noted): -11.4% (active)
- growth (NCI-H522 lung; 10 µM unless noted): -4.34% (active)
- growth (A549/ATCC NSCLC; 10 µM unless noted): 37.5%
- growth (786-0 renal; 10 µM unless noted): 86.4%
- growth (COLO 205 colon; 10 µM unless noted): 105%
